The source of these data is PubChem BioAssay.

SMILES strings stand for the structures. Values without a mark were called inactive. For some of these results: Results with a measured potency or affinity are listed apart. The source made the active and inactive calls. Unless noted, how the calls were made is not given here.

The nature of test [1]: antimalarial activity against Dd2 strain (AID 2302;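 active means growth inhibition above 50% at the single 2 µM test dose, taken to imply half-maximal potency below 2 µM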;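 further: 0% = DMSO untreated growth and 100% = chloroquine plus artemisinin killed control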). To be noted: P. falciparum Dd2 in RBCs, LDH growth readout, 72 h; at 2 µM; hits give high values.
The nature of test [2]: HepG2 cytotoxicity, primary screen, cytotoxicity control for P. falciparum antimalarial project, cell-based, ATP luminescence (AID 2303;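 active means inhibition above 50%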;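 further: 0% = DMSO wells and 100% = digitonin-killed cells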). To be noted: HepG2 viability, 24-48 h, at 10 µM, hits give high values.
The target of test [3] is L-lactate dehydrogenase (Plasmodium falciparum (isolate CDC / Honduras)) (UniProt Q27743). Put plainly: PfLDH activity inhibition – cell lysate, 3D7 strain, counter-screen for P. falciparum growth inhibition project (AID 2304).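 Further: 0% = vehicle and 100% = reference inhibitor.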 To be noted: P. falciparum 3D7 crude extract, LDH APAD/NBT absorbance; at 2 µM; hits give high values. A general note: A counterscreen serves to expose hits that act by an unwanted route or on another target.
Sequence of L-lactate dehydrogenase (Plasmodium falciparum (isolate CDC / Honduras)) (Q27743 whole entry, looked up): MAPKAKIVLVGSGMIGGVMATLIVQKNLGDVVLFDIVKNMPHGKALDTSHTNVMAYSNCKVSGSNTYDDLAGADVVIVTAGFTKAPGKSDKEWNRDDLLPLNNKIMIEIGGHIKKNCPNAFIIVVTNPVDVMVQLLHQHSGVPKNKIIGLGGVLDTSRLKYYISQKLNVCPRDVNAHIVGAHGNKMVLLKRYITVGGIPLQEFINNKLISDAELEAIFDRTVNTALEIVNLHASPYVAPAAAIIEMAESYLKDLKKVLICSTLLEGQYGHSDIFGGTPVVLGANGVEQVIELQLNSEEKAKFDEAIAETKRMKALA

Test [4] is described as follows: inhibition of 3D7 malaria parasite growth – strain 3D7 (AID 2306).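 Further: 0% = DMSO wells and 100% = chloroquine plus artemisinin control wells.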 To be noted: P. falciparum 3D7 erythrocytic growth, LDH absorbance, 72 h; at 2 µM; hits give high values.
In test [5] the target is Calcium-dependent protein kinase 1 (Plasmodium falciparum (isolate 3D7)) (UniProt P62344). Nature of the test: PfCDPK1 kinase inhibitors, biochemical, TCAMS library (AID 1159585; cut-off not given, nearly all actives have IC50 up to about 0.98 µM;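 further: inhibitors leave more ATP so luminescence rises with inhibition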). To be noted: recombinant PfCDPK1, Kinase-Glo ATP depletion luminescence. On the technique in general: Kinase-Glo measures the ATP left after a reaction by luminescence.
Sequence of Calcium-dependent protein kinase 1 (Plasmodium falciparum (isolate 3D7)) (P62344 whole entry, looked up): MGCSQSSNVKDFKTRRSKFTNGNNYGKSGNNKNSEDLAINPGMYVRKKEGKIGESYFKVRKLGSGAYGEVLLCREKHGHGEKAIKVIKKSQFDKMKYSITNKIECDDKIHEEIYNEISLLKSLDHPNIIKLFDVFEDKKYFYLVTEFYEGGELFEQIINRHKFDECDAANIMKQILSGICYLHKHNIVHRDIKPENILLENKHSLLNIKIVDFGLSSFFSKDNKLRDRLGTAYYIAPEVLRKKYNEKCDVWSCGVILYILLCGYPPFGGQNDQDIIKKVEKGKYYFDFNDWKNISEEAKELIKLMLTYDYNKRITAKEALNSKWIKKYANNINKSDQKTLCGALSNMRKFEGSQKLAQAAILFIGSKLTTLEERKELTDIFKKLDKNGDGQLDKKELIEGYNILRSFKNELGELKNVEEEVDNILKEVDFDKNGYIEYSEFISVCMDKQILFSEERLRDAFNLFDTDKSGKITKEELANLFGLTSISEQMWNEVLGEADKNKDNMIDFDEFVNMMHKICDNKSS
Test [6] has as its target Plasmodium falciparum protein kinase 6 (PK6, PF3D7_1337100) (UniProt Q8IDW1). Nature of the test: PfPK6 kinase inhibitors, biochemical, TCAMS library (AID 1159586). To be noted: recombinant PfPK6, Kinase-Glo ATP depletion luminescence.
Test [7] deals with Protein kinase 7 (PK7), Plasmodium falciparum 3D7 (PF3D7_0213400) (UniProt Q7YTF7). Nature of the test: inhibition of Plasmodium PK7 catalytic activity – biochemical, TCAMS antimalarial set, Kinase-Glo luminescence (AID 1159587). To be noted: recombinant PfPK7, Kinase-Glo ATP depletion luminescence.
Sequence of Protein kinase 7 (PK7), Plasmodium falciparum 3D7 (PF3D7_0213400) (Q7YTF7 1-343): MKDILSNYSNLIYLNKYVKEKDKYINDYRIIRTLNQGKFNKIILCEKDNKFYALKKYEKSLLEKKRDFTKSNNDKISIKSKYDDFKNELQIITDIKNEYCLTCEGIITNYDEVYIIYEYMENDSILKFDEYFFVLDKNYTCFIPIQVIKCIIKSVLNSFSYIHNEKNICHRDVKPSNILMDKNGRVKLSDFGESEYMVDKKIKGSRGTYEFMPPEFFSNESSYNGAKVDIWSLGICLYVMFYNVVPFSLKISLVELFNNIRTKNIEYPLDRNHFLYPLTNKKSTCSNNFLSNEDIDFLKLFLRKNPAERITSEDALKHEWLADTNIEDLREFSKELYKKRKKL
Test [8] deals with Calcium-dependent protein kinase 4 (Plasmodium falciparum (isolate 3D7)) (UniProt Q8IBS5). Put plainly: PfCDPK4 kinase inhibitors, biochemical, TCAMS library (AID 1159588; cut-off not given, nearly all actives have IC50 up to about 0.91 µM). To be noted: recombinant PfCDPK4, Kinase-Glo ATP depletion luminescence.
Sequence of Calcium-dependent protein kinase 4 (Plasmodium falciparum (isolate 3D7)) (Q8IBS5 whole entry, looked up): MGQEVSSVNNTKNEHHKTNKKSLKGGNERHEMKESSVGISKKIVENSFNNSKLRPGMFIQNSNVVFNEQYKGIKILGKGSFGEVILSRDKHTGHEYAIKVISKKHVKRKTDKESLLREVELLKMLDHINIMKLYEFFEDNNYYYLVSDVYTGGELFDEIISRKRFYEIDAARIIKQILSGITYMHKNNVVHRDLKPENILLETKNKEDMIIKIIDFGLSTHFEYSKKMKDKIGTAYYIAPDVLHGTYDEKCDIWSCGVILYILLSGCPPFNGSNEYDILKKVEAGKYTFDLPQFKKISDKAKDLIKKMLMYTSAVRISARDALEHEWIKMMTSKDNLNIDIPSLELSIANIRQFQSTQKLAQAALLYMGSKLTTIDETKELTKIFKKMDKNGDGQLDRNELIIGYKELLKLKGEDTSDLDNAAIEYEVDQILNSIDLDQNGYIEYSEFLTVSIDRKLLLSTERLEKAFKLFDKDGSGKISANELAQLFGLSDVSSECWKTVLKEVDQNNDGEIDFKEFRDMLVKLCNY

Sequence of Plasmodium falciparum protein kinase 6 (PK6, PF3D7_1337100) (Q8IDW1 1-305): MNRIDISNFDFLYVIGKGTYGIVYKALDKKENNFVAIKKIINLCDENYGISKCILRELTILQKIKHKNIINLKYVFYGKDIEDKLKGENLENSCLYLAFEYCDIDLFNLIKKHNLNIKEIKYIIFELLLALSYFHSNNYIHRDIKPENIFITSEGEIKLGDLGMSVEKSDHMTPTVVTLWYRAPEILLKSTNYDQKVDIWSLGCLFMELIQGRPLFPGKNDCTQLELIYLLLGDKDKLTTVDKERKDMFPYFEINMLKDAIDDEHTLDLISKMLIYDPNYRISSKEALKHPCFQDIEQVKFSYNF

`CN1CCN(CC(=O)Nc2cccc(-c3ccc(-c4nc5ccc(F)cc5[nH]4)cc3)c2)CC1`: the figures for the growth inhibition in test [1] and in test [4] were 98% (active) and 101% (active), respectively. The values for the inhibition in test [2] and in test [3] were 20% and 6%, respectively. Also, the result in test [5], in test [6], in test [7] and in test [8] was inactive.
On to `CCOC(=O)C1=C(C)NC(Cn2ccnc2)=C(C(=O)OCC)C1c1ccc(C(C)(C)C)cc1` (stereo not given), for which the growth inhibition in test [1] is 33%; in test [4], 100% (active). Further, the inhibition (usually the change of the read-out against control, counted positive when it falls) in test [2] was 8%; in test [3], -10%. Besides, the outcome in test [5], in test [6], in test [7] and in test [8] was inactive.
Turning to `CCn1ccc2c(N3CCCC3=O)cc(C(=O)N[C@@H](Cc3ccccc3)[C@H](O)CNCc3cccc(OC)c3)cc21`, the values for the growth inhibition in test [1] and in test [4] were 92% (active) and 94% (active), respectively. The inhibition was 4% in test [2] and -5% in test [3]. For the same compound, the outcome in test [5], in test [6], in test [7] and in test [8] was inactive.
For `Cc1ccc(-c2nc3ccccc3o2)cc1NCc1cc(Cc2ccccc2)ccc1O`, the values for the growth inhibition in test [1] and in test [4] were 50% (active) and 82% (active), respectively. Also, the results for the inhibition in test [2] and in test [3] were 45% and -4%, respectively. In addition, the result in test [5], in test [6], in test [7] and in test [8] was inactive.
As for `Cc1ccccc1C1CCN(C2CCC(NC(=O)c3ccc(-c4cccs4)s3)CC2)CC1` (stereo not given), the growth inhibition in test [1] is 54% (active); in test [4] it was 101% (active). The inhibition is 58% (active) in test [2] and -2% in test [3]. The result in test [5], in test [6], in test [7] and in test [8] was inactive.
Take `COc1ccc2nc(C)cc(Nc3ccc(Oc4ccc5ccccc5c4Cl)c(Cl)c3)c2c1`: the growth inhibition in test [1] is 98% (active); in test [4] it was 100% (active). Moreover, the figures for the inhibition in test [2] and in test [3] were 32% and 7%, respectively. Moreover, the outcome in test [5], in test [6], in test [7] and in test [8] was inactive.
`Cn1nc(C(F)(F)F)cc1-c1ccc(C(=O)Nc2ccc3c(c2)CNCC3(C)C)s1`: the growth inhibition in test [1] was 36%; in test [4], 88% (active). The results for the inhibition in test [2] and in test [3] were 10% and -1%, respectively. Also, the result in test [5], in test [6], in test [7] and in test [8] was inactive.
Turning to `COc1ccc(NC(=O)Nc2ccc(-c3ccccc3)cc2)cc1Cn1cnc(N2CCCNCC2)cc1=O`, the growth inhibition is 38% in test [1] and 101% (active) in test [4]. Besides, the inhibition in test [2] is 24%; in test [3], 8%. Further, the outcome in test [5], in test [6], in test [7] and in test [8] was inactive.
In the case of `NC(=O)c1ccc(-n2cnc3cc(F)ccc32)cc1OCc1ccccc1C(F)(F)F` (tested in a mixture with another compound), the growth inhibition in test [1] was 93% (active); in test [4], 97% (active). Also, the inhibition in test [2] is 55% (active); in test [3], 3%. Besides, the result in test [5], in test [6], in test [7] and in test [8] was inactive.
For the compound `CN1CCC(c2csc3ccc(NC(=O)Nc4ccc(-c5ccncc5)c5ccccc45)cc23)CC1`, the values for the growth inhibition in test [1] and in test [4] were 71% (active) and 98% (active), respectively. Besides, the inhibition in test [2] is 8%; in test [3], 0%. The result in test [5], in test [6], in test [7] and in test [8] was inactive.
For the compound `COc1ccc(CCN(C)CCCN2CCC(NC(=O)c3cccc4c(=O)c5ccccc5sc34)CC2)cc1OC`, the growth inhibition in test [1] is 79% (active); in test [4], 97% (active). The values for the inhibition in test [2] and in test [3] were 67% (active) and 4%, respectively. The outcome in test [5], in test [6], in test [7] and in test [8] was inactive.
For the compound `CC1(C)CC(=O)c2c(O)cc(OCc3ccncc3)cc2O1`, the growth inhibition was 47% in test [1] and 92% (active) in test [4]. The results for the inhibition in test [2] and in test [3] were 80% (active) and -1%, respectively. For the same compound, the outcome in test [5], in test [6], in test [7] and in test [8] was inactive.
`CC(=O)OCCN1C(=O)c2ccc3c4c(ccc(c24)C1=O)C(=O)N(CCOC(C)=O)C3=O`: the growth inhibition in test [1] is 1%; in test [4], 94% (active). Besides, the inhibition in test [2] was 2%; in test [3], 3%. For the same compound, the outcome in test [5], in test [6], in test [7] and in test [8] was inactive.
Turning to `CCOC(=O)c1c(C)noc1Nc1cccc(C)c1C`, the results for the growth inhibition in test [1] and in test [4] were -2% and 98% (active), respectively. In addition, the inhibition in test [2] was 8%; in test [3], 2%. Moreover, the outcome in test [5], in test [6], in test [7] and in test [8] was inactive.
Turning to `Oc1ccc(CCNc2nc(NCc3ccc4cc(Cl)ccc4c3)nc(N3CCNCC3)n2)cc1`, the growth inhibition in test [1] was 38%; in test [4] it was 92% (active). For the same compound, the inhibition in test [2] was 14%; in test [3] it was -3%. The outcome in test [5], in test [6], in test [7] and in test [8] was inactive.
Consider `COc1ccc(N2CCN(CCCCNC(=O)c3ccc(NC(=O)c4ccc(Cl)cc4)cc3)CC2)c(OC)c1`, for which the figures for the growth inhibition in test [1] and in test [4] were 22% and 97% (active), respectively. The inhibition in test [2] was 25%; in test [3], 6%. The outcome in test [5], in test [6], in test [7] and in test [8] was inactive.
In the case of `O=C(NC1CCCCC1)N(Cc1ccc(-c2cccc(CNC3CCCC3)c2)cc1)C1CCN(Cc2ccccc2)CC1`, the growth inhibition in test [1] is 59% (active); in test [4], 95% (active). Moreover, the figures for the inhibition in test [2] and in test [3] were 52% (active) and 3%, respectively. Further, the result in test [5], in test [6], in test [7] and in test [8] was inactive.
As for `CC(C)(Oc1ccc(Cl)cc1)C(=O)NCCC1CCN(CCCCCNC(=O)/C=C/c2ccc(Cl)c(Cl)c2)CC1`, the growth inhibition was 37% in test [1] and 87% (active) in test [4]. Moreover, the inhibition in test [2] was 73% (active); in test [3] it was -1%. Besides, the result in test [5], in test [6], in test [7] and in test [8] was inactive.
On to `NC(N)=Nc1nc(-c2cccc(NC(=O)C(F)(F)F)c2)cs1`, for which the results for the growth inhibition in test [1] and in test [4] were 24% and 94% (active), respectively. The inhibition in test [2] was -4%; in test [3], -2%. Further, the result in test [5], in test [6], in test [7] and in test [8] was inactive.
For `Cc1cc(NC(=O)Nc2ccc(N(C)C)cc2)c2cc(Cl)ccc2n1`, the growth inhibition is 50% (active) in test [1] and 100% (active) in test [4]. In addition, the inhibition is -4% in test [2] and 3% in test [3]. The result in test [5], in test [6], in test [7] and in test [8] was inactive.
